Pf Dd2 growth – blocks in vitro growth of P. falciparum Dd2. Potency, µM (doses to about 28.9 µM), inactives show top-dose activity, negative = inhibition, most hits filed as inhibitors. P. falciparum Dd2 growth, SYBR Green, 72 h. AID 1347417. hit rate 4.3% among 120,000; active = well fitted inhibition curve with a large enough effect;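 note: plate controls were DMSO vehicle for no effect and reference drug for full effect; nearly all actives have a fitted effect of over 65% in size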
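Readout: SYBR Green fluorescence, 485 nm excitation, 535 nm emission, after ~16 h lysis at 37C. Before that, Dd2-infected red cells (2.5% hematocrit) grew 72 h with compound, 29 uM top final concentration.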
* = called active by the depositor; [ ] = another dose, or the depositor's remark. This excerpt belongs to a sample that is enriched for hits. Potency is the fitted concentration of half-maximal effect.

How did Cc1ccc(Cn2c(=O)n(CC3CCC(C(=O)N4CCC(C)CC4)CC3)c(=O)c3sccc32)cc1 (stereo not drawn) do in these assays?
Pf Dd2 growth: -23.5%

Results for O=C(NCc1nnc2c(-c3nc(C4CC4)no3)cccn12)C1CCC1 ?
Pf Dd2 growth: -10.4%

What do the screens show for `Cc1cnc(C(=O)N2CCCN(S(C)(=O)=O)c3ccccc32)cn1`?
Pf Dd2 growth: 12.6%

How did COc1ccc(CNC(=O)C(C)C2CCOCC2)cc1 (stereo not drawn) do in these assays?
Pf Dd2 growth: 9.9%

What do the screens show for `COCCOCc1nc(C2CCCN2C(=O)NC2CCCCC2)no1` (stereo not drawn)?
Pf Dd2 growth: inactive

What do the screens show for `COc1ccc(CC(=O)NCc2ccc3c(c2)CCN3C(=O)c2ccc(Cl)cc2)cc1OC`?
Pf Dd2 growth: inactive

What do the screens show for `NC(=O)[C@@H]1CN(C(=O)Cc2ccccc2)C[C@H]1COc1ccccc1`?
Pf Dd2 growth: 12.5%

What do the screens show for `CCOC(=O)C(C)NC(=O)c1c(C)oc2ncn(CC(C)C)c(=O)c12` (stereo not drawn)?
Pf Dd2 growth: 12.5%

Results for N#Cc1ccc(CN2CCCC3(COc4ccccc4C(=O)N3)C2)cc1 (stereo not drawn) ?
Pf Dd2 growth: -23.6%

How did O=C(NCc1ccccn1)c1csc(N2CCN(c3ccccc3)CC2)n1 do in these assays?
Pf Dd2 growth: inactive

Results for O=C(Cc1cccc(F)c1)N1CCC(N2CC3CC(C2)[C@H]2CCCC(=O)N2C3)CC1 (stereo partly drawn) ?
Pf Dd2 growth: -2.6%

Results for CC(=O)N1CC2(CCN(C(=O)c3ccc(Cl)cc3)CC2)Cc2ccccc21 ?
Pf Dd2 growth: 2.6%

What do the screens show for `CCN1C(=O)CCN(C(=O)c2ccc3cc[nH]c3c2)CC12CCOCC2`?
Pf Dd2 growth: 6.7%

Results for COc1cc2c(=O)c(C(=O)c3ccc(C)c(C)c3)cn(Cc3ccc(F)cc3)c2cc1OC ?
Pf Dd2 growth: 4.47µM*

How did COc1ccc(-c2ccc3c(c2)C(=O)N2CC[C@H](NC(=O)c4cccs4)[C@H]2C(=O)N3)cc1 do in these assays?
Pf Dd2 growth: -1.1%

Results for Cc1noc(C)c1-c1cc(-c2ccc(CN(C)C)cc2)cn2cncc12 ?
Pf Dd2 growth: 2.82µM*

Results for O=C(Nc1ccccc1)N[C@H]1C[C@H]2C(=O)NC[C@@H](CCC(=O)N3CCCCC3)N2C1 ?
Pf Dd2 growth: inactive

What do the screens show for `COc1ccccc1NC(=O)NC[C@H]1O[C@H](Cc2cc(C(C)(C)C)on2)CC[C@@H]1O`?
Pf Dd2 growth: -13.4%[44.1 µM]

How did COc1cccc(C(=O)N2C[C@@H](CO)[C@H](c3nc(C4CC4)no3)C2)c1C do in these assays?
Pf Dd2 growth: inactive

How did Cn1ccnc1CN1C(=O)CO[C@H](c2ccc(NC(=O)c3ccc(C(F)(F)F)cc3)cc2)[C@H]1CO do in these assays?
Pf Dd2 growth: inactive

What do the screens show for `CN1C(=O)C2(CCN(C(=O)c3ccc4c(c3)OCO4)C2)c2ccccc21` (stereo not drawn)?
Pf Dd2 growth: -3.7%

What do the screens show for `COc1ccc(CNC(=O)CCc2c(C)nc3cc(-c4ccc(OC)cc4OC)nn3c2C)cc1`?
Pf Dd2 growth: 11.2µM*

How did COc1ccc(Br)cc1CNC(=O)c1ccc(-n2c(C)cc3c2CCC(C)C3)cc1 (stereo not drawn) do in these assays?
Pf Dd2 growth: 12.6µM*

How did O=C(Nc1ccccc1)N1CCN([S+](=O)([O-])c2ccc(Cl)nc2)C(=O)C1 do in these assays?
Pf Dd2 growth: 0.2%

Results for COc1ccc(-c2nn(-c3ccccc3C)cc2CN(C)CCN2CCOCC2)cc1F ?
Pf Dd2 growth: 11.2µM*

Results for Cc1cccc(C(=O)N2CCC3(CC2)CC(CC(=O)N2CCOCC2)CCO3)c1 (stereo not drawn) ?
Pf Dd2 growth: -21.1%

Results for COc1cc(-c2cn(C)c(=O)n3cc(CNc4ccccc4)nc23)ccn1 ?
Pf Dd2 growth: inactive

How did Cc1noc(C)c1-c1cc2c(cc(-c3ccccc3)n2C)c(-c2cnn(C)c2)n1 do in these assays?
Pf Dd2 growth: -26.0%[44.1 µM]

How did COc1ccc(N2CC(NC(=O)COc3cccc(C)c3)CC2=O)cc1OC (stereo not drawn) do in these assays?
Pf Dd2 growth: 5.8%

What do the screens show for `Cc1cc2occ(CC(=O)N3CCCn4nc(CO)cc4C3)c2cc1Cl`?
Pf Dd2 growth: -12.9%

How did Cc1ccn2c(Nc3ccc(F)cc3)c(-c3ccccn3)nc2c1 do in these assays?
Pf Dd2 growth: 4.47µM*

How did CCN1c2cc(C(=O)NCc3ccc(C(C)C)cc3)ccc2C(=O)N2CCCCCC21 (stereo not drawn) do in these assays?
Pf Dd2 growth: 11.2µM*

How did O=C(c1cccs1)N1CCC(O)(c2ccccc2)[C@H](N2CCCC2)C1 (stereo partly drawn) do in these assays?
Pf Dd2 growth: 1.41µM*

Results for CCCCCC(=O)N[C@H]1C[C@@H](Cc2cc(CN3CCOCC3)on2)C1(C)C ?
Pf Dd2 growth: inactive

What do the screens show for `C=CCOc1cccc(C(=O)N2CC[C@@](O)(C3CCOCC3)[C@H](C)C2)c1`?
Pf Dd2 growth: 4.9%

How did CCN1CCN(C(c2ccc(OC)cc2)c2c(O)cc(C)n(CCOC)c2=O)CC1 (stereo not drawn) do in these assays?
Pf Dd2 growth: inactive

Results for O=C1c2[nH]nc(-c3ccccc3O)c2C(c2cccc(Cl)c2)N1Cc1cccnc1 (stereo not drawn) ?
Pf Dd2 growth: inactive

Results for CC(c1cccs1)N(C)Cc1ccnn1C (stereo not drawn) ?
Pf Dd2 growth: 25.7%[44.1 µM]

What do the screens show for `CCCN1C(=O)CN(C2CCCCC2)C(=O)C1c1ccc(OC)c(OC)c1` (stereo not drawn)?
Pf Dd2 growth: 39.3%

Results for O=[S+]1([O-])CCCN1C1CCN(Cc2ccc(C(F)(F)F)cc2)CC1 ?
Pf Dd2 growth: inactive

How did COC(=O)[C@@H]1Cc2c([nH]c3ccccc23)[C@H]2C[C@@H](NC3CC3)C[C@@H](c3ccc(F)cc3)N21 do in these assays?
Pf Dd2 growth: 4.47µM*

Results for Cn1nccc1C(=O)N[C@@H]1CN(Cc2ccccc2)C[C@H]1CO ?
Pf Dd2 growth: 12.6µM*

What do the screens show for `CC1=C[C@@H](CNC(=O)Cn2cnnn2)[C@H](C(C)C)C[C@H]1Cc1nc2ccccc2n1C`?
Pf Dd2 growth: 10µM*

How did O=C(Nc1ccc(-c2nnc3n2CCCC3)cc1)C1CCC1 do in these assays?
Pf Dd2 growth: 6.6%

How did CCN1C(=O)CCN(S(=O)(=O)c2cccc(OC)c2)CC12CCOCC2 do in these assays?
Pf Dd2 growth: -10.2%

How did CN(C(=O)NCc1ccco1)C1CCc2nn(C)c(=O)n2CC1 (stereo not drawn) do in these assays?
Pf Dd2 growth: 41.9%

What do the screens show for `Cc1ccc(C)c(S(=O)(=O)N2CCN(C3CCN(CCc4ccccc4)C3=O)CC2)c1` (stereo not drawn)?
Pf Dd2 growth: inactive

What do the screens show for `Cc1cc(C)cc(OCC(=O)c2ccc3c(c2)N(CC(=O)N(C)Cc2ccccc2)C(=O)CO3)c1`?
Pf Dd2 growth: -10.1%

What do the screens show for `Cc1cnc(NC(=O)c2ccc3c(c2)OCCN(Cc2ncccn2)C3)s1`?
Pf Dd2 growth: inactive

What do the screens show for `COCCN1Cc2ccc(NCC(C)C)nc2C(C)(C(=O)NC2CC2)C1` (stereo not drawn)?
Pf Dd2 growth: inactive

Results for CCOCCn1c(=O)[nH]c2cc(C(=O)NCCc3ccc(C)s3)ccc21 ?
Pf Dd2 growth: -34.4%

Results for Cc1ccccc1Cn1c2ccccc2c2cnn(CC(=O)NCc3cccc(Cl)c3)c(=O)c21 ?
Pf Dd2 growth: -5.1%

Results for COc1cc(CN2CCC3(CC2)CN(c2ccncn2)CC3CO)ccc1F (stereo not drawn) ?
Pf Dd2 growth: -13.4%

How did CN(Cc1ccco1)C(=O)Cc1cccn1-c1cccc(Cl)c1 do in these assays?
Pf Dd2 growth: -6.8%

How did COc1ccc(-c2ccc(C(=O)NCCCn3ccnc3C(C)C)cn2)cc1 do in these assays?
Pf Dd2 growth: inactive
